# Source: paper PMC6212790, “How bacterial xenogeneic silencer rok distinguishes foreign from self DNA in its resident genome”
# Over roughly 33,000 sequences, “e-score” has its median near -0.037; the highest 2% begin near 0.34. The entries come from a sample that favours the highest values as a whole.
# Molecular target: T1, GST-Rok (full length) (Bacillus subtilis subsp. subtilis str. …, UniProt O34857 1-191)
# T1 sequence: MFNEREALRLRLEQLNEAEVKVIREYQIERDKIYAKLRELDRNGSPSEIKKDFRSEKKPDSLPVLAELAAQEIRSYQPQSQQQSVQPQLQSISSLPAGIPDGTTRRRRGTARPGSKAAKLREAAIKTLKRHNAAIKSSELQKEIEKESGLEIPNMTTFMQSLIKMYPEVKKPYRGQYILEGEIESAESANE
# Assay: protein binding microarray; Rok is a gene silencer of Bacillus subtilis; high values mean tight binding
# Details: protein: recombinant; tags: GST (pTH5325, pDEST15-Magic modified); dsDNA, one strand shown
# Method in brief: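 Each has a 25-mer constant primer and a 35-mer variable part from a de Bruijn sequence of order 10, covering every non-palindromic 8-mer at least 32 times (palindromic 16). Preference for each 8-mer is given as a rank-based, unitless enrichment score (E-score). Its range runs from 0.5 (most favored) to −0.5 (most disfavored).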
row,Sequence,binding signal [E-score]
1,ATAGTTTC,0.398
2,CGTAGTAC,0.202
3,AAAGCCGG,-0.147
4,CGTCGCGC,0.0557
5,AACTAAAA,0.345
6,CGCATTAA,0.0651
7,AATAGATG,0.261
8,CCTCTTGA,-0.196
9,CGATACGA,-0.0427
10,CGTACTTA,0.264
11,GAAATCTC,0.209
12,GATAGAAC,0.278
13,ATTATTAC,0.382
14,ATTCGAAT,0.342
15,TTAGTAAA,0.237
16,CGTTACTA,0.34
17,CATTGAAA,-0.0384
18,CATAGGCA,0.0952
19,ATTACTCG,0.225
20,CTAGATAC,0.22
21,AATTAAGG,0.158
22,GGGATTGA,-0.112
23,GCGGATCA,-0.193
24,CTTAAGTA,0.281
25,GAATTACC,0.216
26,ACATAGAG,0.00988

row,Sequence,binding signal [E-score]
1,GTATACAA,0.308
2,TAATATCA,0.338
3,ACCGAGCG,-0.175
4,CATAAATA,0.195
5,ATATTTTC,0.326
6,AATTGGTC,0.0556
7,CTACTAAC,0.324
8,CTCTAAAC,0.0676
9,AAGTGGTA,0.348
10,AGTATAGA,0.159
11,AATAAATA,0.345
12,AGCATTAT,0.255
13,CTCGAAAG,-0.0828
14,ACTCGGTA,0.363
15,CAGATAGA,0.172
16,CCTTAATC,-0.174
17,GAACAACA,-0.0557
18,AGAAACAA,0.253
19,GCTATCAA,0.164
20,AGGATCAC,-0.0581
21,ACAACGAC,0.0795
22,AATATTAA,0.334
23,CCTAGTAG,0.233
24,TACATCTA,0.382
25,AATCTATG,0.174
26,CCCTCGTA,-0.134

row,Sequence,binding signal [E-score]
1,TGATAGAA,0.388
2,GAACCCAA,-0.176
3,CCTTACCG,0.0725
4,CTATAGTA,0.365
5,CATAATTA,0.362
6,AATGTTGT,0.154
7,CATCGTAA,0.169
8,ATATTATC,0.319
9,ACTAGTCC,0.108
10,ATAGTAAA,0.397
11,GATAGTTA,0.391
12,GTGTACAA,0.167
13,AGTCATAC,0.018
14,ACAAATAA,0.333
15,CCGAATAG,-0.00823
16,GTGCCAAA,-0.127
17,CAGGTGCA,-0.198
18,ATGATTGA,0.0352
19,AGAAGCTA,0.0762
20,AACCATGC,-0.0502
21,CATAGTAA,0.271
22,AAATATCC,0.127
23,GCAACTGA,-0.0401
24,AAGTACTC,0.165
25,AATCTATC,0.377
26,ATATATTC,0.34

row,Sequence,binding signal [E-score]
1,GTCCGTCA,-0.0558
2,GCTGGCAC,-0.181
3,CATATATG,0.343
4,AAATACTG,0.327
5,CACTACTC,0.00906
6,AAGCTAAG,-0.0658
7,GAGTTTGA,-0.199
8,AATAGTAA,0.325
9,AGGTGCCA,-0.0282
10,GTCAACAA,0.0786
11,CCTAGAAA,0.0461
12,CAATAATG,0.0655
13,CTAGTGTC,0.0749
14,AAAAACCG,-0.0149
15,GTAGTAAC,0.321
16,ATGGTAAC,0.214
17,CTACTACC,0.303
18,AACCACCT,-0.126
19,AACGACTC,-0.0273
20,TGGTAAAA,0.354
21,GTATAAGA,0.199
22,ATACATAT,0.399
23,CTATTTTA,0.325
24,ATCGTTTC,0.14
25,CGTGGAGA,0.119
26,TAAATATA,0.394

row,Sequence,binding signal [E-score]
1,CATAATTC,0.126
2,CCCGGCAC,-0.109
3,CAGTAGAA,0.391
4,TAAGCTGA,-0.0981
5,GTAAAGAA,0.0756
6,CACAAGTA,0.183
7,GTCCGCAA,-0.0703
8,GAACAGTA,0.264
9,CTACATAC,0.269
10,AATATACC,0.394
11,GATAGCTA,0.35
12,CCCGATAC,0.00567
13,ATGTAAAC,0.0692
14,CGGTAGAC,-0.0961
15,AGGTAGTA,0.364
16,ATTATATG,0.269
17,AATTTCTA,0.344
18,GCTCCATA,0.0969
19,GATTATAC,0.217
20,ACCTAAAA,0.306
21,GCGAAGTA,0.155
22,AAAAAGCT,-0.0996
23,AGACTAGA,0.173
24,CTATGTAC,0.186
25,TTTAGAAA,0.183
26,ATCTACCA,0.48

row,Sequence,binding signal [E-score]
1,CCTATAGA,0.0582
2,GCTAGTAA,0.294
3,GAAGAGTA,0.266
4,ACTGGCCG,0.00991
5,AGTACTTA,0.349
6,AACTACTG,0.436
7,GGCTAGTA,0.0598
8,TAGAAGAA,0.109
9,TGCTAGAA,0.387
10,CATTTCGG,0.0631
11,CTGGACTA,0.0592
12,AATATCTA,0.392
13,AGCAGTAT,0.015
14,AAGCGTCG,-0.184
15,AATTACCC,0.215
16,TGATGCAA,-0.0283
17,ATATGTTC,0.184
18,CCGATATA,0.297
19,GTCGTTTA,0.0636
20,CTATACTA,0.288
21,ATTTTGAA,0.162
22,TTATGCAA,0.154
23,TTCTACAA,0.392
24,AACATACG,0.205
25,GTTATTTA,0.197
26,AGCCATAT,0.162

row,Sequence,binding signal [E-score]
1,CCCGTTTC,-0.0198
2,ACTACTTA,0.432
3,CGAATCTC,-0.0708
4,ACATGCCA,0.0568
5,CATGTAGC,0.384
6,CAGCCCGG,-0.158
7,ATACTACG,0.339
8,GGTCGGGA,-0.156
9,CTAATAGA,0.0426
10,CATATGTC,-0.0495
11,CTAAACGA,-0.072
12,ACGTTGGA,-0.0982
13,ACTAGAAG,0.215
14,ACTAGATG,0.339
15,CCAAAAAG,-0.177
16,ACTAAATC,0.343
17,TTGGTAAA,0.217
18,CAAATTTA,0.168
19,GGCTTCAA,-0.0517
20,ATATTTTA,0.412
